Measured values: ChEMBL document CHEMBL3988442, “University of Dundee, Small-Polar-MMV Screening Library” (2021)
The whole screen tested about 48,000 compounds, of which about 13,000 (27%) showed an effect of 50% or more. The list shows a part of the results.

System: Wolbachia pipientis
Experiment: Anti-Wolbachia Cell-Based Screen
Assay type: functional
Set-up: scale not given: in the data most compounds retested in dose-response had high values
Details: 5 µM

| Compound | Percent Effect [%] |
| --- | --- |
| COc1ncccc1NC(=O)N1CCCC(CNC(=O)OC(C)(C)C)C1 (configuration not stated) | 1.374 |
| Cc1nc(CN2CCCC(NCc3ccc4ccccc4c3)C2)no1 (configuration not stated) | 117 |
| COc1ccc(C[C@H]2CN(c3cc(OC)ncn3)CC[C@H]2OC)cc1.O=C(O)C(F)(F)F | -1.133 |
| Cc1cc(-c2nn3c(C(C)C)nnc3s2)on1 | 113.9 |
| c1cc(CCN2CCC(c3n[nH]c(C4CC4)n3)CC2)ccn1 | 9.327 |
| c1coc(CN2CCc3onc(Cn4ccnc4)c3C2)c1 | -8.337 |
| CO[C@H]1CCN(Cc2c(C)noc2C)[C@@H]2CN(Cc3cccnc3)C[C@H]12.O=C(O)C(F)(F)F.O=C(O)C(F)(F)F.O=C(O)C(F)(F)F | 114.1 |
| Cc1cc(C(F)(F)F)cc(N2CCN(Cc3ccccc3)CC(O)C2)n1 (configuration not stated) | -8.979 |
| CC(C)n1ccnc1CN1CCOC(CC2CCCCC2)C1 (configuration not stated) | 1.186 |
| O=C(NCC1CCCCO1)c1ccc(-c2ccco2)[nH]c1=O (configuration not stated) | 3.575 |
| Cc1nc(NC(C)C)nc2c1CN(Cc1cccs1)CC2 | 0.7721 |
| COCCCNC(=O)C(C)(C)N(C)C1CCCC1 | 11.81 |
| Cc1nnc(NCc2cccc(OCC3CCCO3)c2)c(C#N)c1C (configuration not stated) | 98.93 |
| Cc1cc(NCc2nnc3n2CCC3)n2nc(C)c(C)c2n1 | 8.542 |
| Cn1cc(NC(=O)NCc2ccoc2)ccc1=O | 13.17 |
| CCN(C(=O)NCc1ccccc1OC(F)F)C(C)c1cccnc1 (configuration not stated) | -11.48 |
| COc1ccccc1[C@@H]1CN(Cc2ccncc2)C[C@H]1C(=O)O | -10.92 |
| CN(C)Cc1csc(-c2nccn2CCc2cccnc2)c1 | -6.294 |
| CCc1nc(C)c([C@H]2CN(C)C[C@@H]2C(=O)Nc2cccc3cn[nH]c23)[nH]1 | -9.056 |
| Cc1nc(Cn2c3c(ccc2=O)CCN(CC2CC2)CC3)cs1.O=C(O)C(F)(F)F.O=C(O)C(F)(F)F | 7.996 |
| CC(OCC(F)(F)F)C(=O)N1CCCCC1 (configuration not stated) | -2.646 |
| CC1=Nc2c(c(=O)[nH]n2C2CCCC2)C(c2ccc(C(=O)O)cc2)S1 (configuration not stated) | 117.5 |
| Cn1ccnc1CN1CCCC(Cc2ccccn2)C1 (configuration not stated) | -12.05 |
| COCCOc1ccc(CNC2CCc3ncnn3C2)cc1OC (configuration not stated) | 100.1999 |

| Compound | Percent Effect [%] |
| --- | --- |
| N#Cc1cn[nH]c1NCc1cc(I)cc(I)c1O | 96 |
| Cc1[nH]ncc1CCCNC(=O)Nc1ccc(F)cc1 | 17.19 |
| Cc1csc(NC(=O)CN(C)CC2CCCN2c2cccnn2)n1 (configuration not stated) | 8.253 |
| CCOc1cc(CNC(C)c2sccc2C)ccn1 (configuration not stated) | 3.225 |
| Cc1nc(COc2ccc(N(C)S(C)(=O)=O)cc2)sc1C | 78.79 |
| Cc1cccc(C2(O)CCN(C(=O)c3ccc(N(C)C)cc3)CC2)c1C | -4.914 |
| CCc1nc2n(n1)CC(NCc1cn(C)nc1-c1cccnc1)CC2 (configuration not stated) | -2.892 |
| Cc1cccc(CN2C[C@@H]3OCCN(c4ccnc(N(C)C)n4)[C@@H]3C2)c1.O=C(O)C(F)(F)F | 91.52 |
| COc1cccc(OC2CN(C(=O)C3CCCN(C(=O)N(C)C)C3)C2)c1 (configuration not stated) | -3.604 |
| O=C(NC1CCCC1)N1CCCC(c2nccn2Cc2ccncc2)C1 (configuration not stated) | -3.815 |
| O=C(O)C(F)(F)F.O=C(O)C(F)(F)F.c1cncc(COCc2nnn3c2CN(Cc2ccsc2)CC3)c1 | 109.1 |
| COC(=O)c1oc(CNC(C)(C)CO)cc1C | 5.82 |
| Fc1ccc(-n2cccn2)c(CN2CCCCC2CCn2ccnc2)c1 (configuration not stated) | 6.266 |
| CN(C)Cc1nnc(C2CCCN(c3nccc4ccccc34)C2)n1C (configuration not stated) | 5.407 |
| Cc1ncc2c(n1)CN(CC(=O)Nc1nccs1)CC2 | 121.1 |
| O=C(NCCN1CCCCCC1)c1cccc(Cl)c1Cl | -3.616 |
| CC(NC(=O)NCc1cccnc1N1CCCCC1)c1nccs1 (configuration not stated) | -5.623 |
| O=C(c1ccnnc1)N1CC2(CCN(c3ncccn3)C2)C1 | -3.842 |
| CCOc1nnc(CN2CCC(c3nc4ccccc4[nH]3)CC2)s1 | -10.51 |
| CC(C)C(NCc1ccc(Cn2cncn2)cc1)c1ccc(F)cn1 (configuration not stated) | 90.96 |
| FC(F)(F)c1c[nH]c(C2CCN(c3ncccn3)CC2)n1 | -5.698 |
| CCN(C)C(=O)[C@H]1C[C@@](CC(C)C)(C(=O)OC)N(C)[C@H]1c1cccnc1 | 5.067 |
| CC(C)(C)CC(=O)N1CCc2sccc2C1 | -0.9665 |
| Cc1cnn(CCNCc2nnc(-c3ccccc3)o2)c1 | 127.3 |

| Compound | Percent Effect [%] |
| --- | --- |
| CCN(Cc1ccoc1)C(C(N)=O)c1ccc(C#N)cc1 (configuration not stated) | 0.4454 |
| COc1ccccc1N1CC(NC(=O)c2cc(C(C)C)nn2C)CC1=O (configuration not stated) | 186.5 |
| CN1CCN(c2ccc(NCc3ccc(OC(F)(F)F)cc3)cn2)CC1 | -13.31 |
| CCOC1CCN(C(=O)c2cnn(-c3ccccc3Cl)c2)CC1 | -5.801 |
| CCc1ccccc1OC1CN(C(=O)c2ccsc2)C1 | -5.309 |
| CCOCCCNC(=O)Cc1cccs1 | 73.09 |
| Cc1nn(CC(=O)O)c2nccc(-c3ccc(F)cc3)c12 | 132.8 |
| CC(=O)N1CCc2ccccc2C1CC(=O)NCc1nnc(C)o1 (configuration not stated) | -6.807 |
| O=C(NC1(c2nnn(CCO)n2)CCCC1)c1ccccc1 | -5.354 |
| CN1CCN(CCCN(C)S(=O)(=O)C2CCCCC2)CC1 | -3.997 |
| CN(C)CC(=O)N1CC(c2nn(C)c3nccnc23)C1 | 96.82 |
| COc1cc(N2CC[C@@H]3O[C@H](C(=O)NCC4CC4)C[C@@H]32)ncn1 | 97.06 |
| CCCS(=O)(=O)NCc1cccnc1OCC | -4.428 |
| O=C(O)C(F)(F)F.O=S(=O)(C1CC1)N1C[C@@H]2CN(Cc3ccoc3)CCO[C@@H]2C1 | 10.49 |
| Cc1ccc(F)c(S(=O)(=O)NCc2cccc(N3CCOC3=O)c2)c1 | -1.653 |
| CSCc1nc(CCNC(=O)c2cnn(C(C)C)c2)cs1 | -0.3441 |
| O=C(CCCn1nnc(-c2ccc(F)cc2)n1)N1CCOCC(CO)C1 (configuration not stated) | -1.392 |
| CCn1c(CN(C)C)nnc1C1CCN(Cc2cccc(OC)c2)CC1 | 12.38 |
| CC1CCCCN1C1CN(c2ccnc(C(=O)NCc3ccco3)c2)C1 (configuration not stated) | 0.5235 |
| Cc1c(CNC(=O)C2CCCCCN2C)oc2ccccc12 (configuration not stated) | 0.5854 |
| CCc1ncc(C(=O)N(C)C2Cc3ccccc3C2)cn1 | 0.7414 |
| CCc1nc(C2CCCN2C(=O)c2cc(C3CC3)[nH]n2)no1 (configuration not stated) | -2.923 |
| O=C(c1nc2sccn2c1-c1ncc[nH]1)N1CCCCC1 | 87.63 |
| COc1ccccc1CNC(=O)Cn1ncc2c1c(C)nn2C | 14.16 |
